Assay results from PubChem BioAssay (NCI).
Compounds without any hit were thinned out: in the full panel of roughly 79,000, 15% have a hit. Active and inactive are the calls of the source. Rule as the data show it: active = growth inhibition above about 70%; inactive = the rest.

How the values were obtained:
[1] = NCI Yeast Anticancer Drug Screen. Data for the rad50 strain (AID 155);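 also: 0% = growth of vehicle-only cultures of the same strain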; settings: S. cerevisiae rad50 strain growth inhibition; at 50.0 µM; stronger effect = higher value
Summary of the method: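 Genetically altered yeast (DNA repair pathway); compound treatment; growth inhibition vs vehicle ctrl.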

[2] = NCI Yeast Anticancer Drug Screen. Data for the mec2-1 strain (AID 157); settings: S. cerevisiae mec2-1 strain, at 50.0 µM, stronger effect = higher value
Summary of the method: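 Cells of the genetically defined mec2-1 yeast strain are incubated with test compound. Inhibition of growth is calculated against vehicle-treated controls.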

[3] = NCI Yeast Anticancer Drug Screen. Data for the sgs1 mgt1 strain (AID 161);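 also: 0% = growth of cultures given vehicle only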; settings: S. cerevisiae sgs1 mgt1 strain, at 50.0 µM, stronger effect = higher value
Summary of the method: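 Genetically altered yeast, compound exposure, growth inhibition relative to vehicle.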

[4] = NCI Yeast Anticancer Drug Screen. Data for the cln2 rad14 strain (AID 165);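 also: 0% = growth equal to vehicle treated cultures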; settings: S. cerevisiae cln2 rad14 strain, at 50.0 µM, stronger effect = higher value
Summary of the method: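 The screen exposed genetically defined yeast (cln2 rad14) to test compounds and scored growth inhibition relative to vehicle-treated controls.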

[5] = NCI Yeast Anticancer Drug Screen. Data for the bub3 strain (AID 167); settings: S. cerevisiae bub3 mutant strain, at 50.0 µM, stronger effect = higher value
Summary of the method: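 Yeast carrying a defined mutation is treated with each compound, and growth is compared with that of vehicle-exposed cells to give inhibition.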

[6] = NCI Yeast Anticancer Drug Screen. Data for the mlh1 rad18 strain (AID 175); settings: S. cerevisiae mlh1 rad18 strain growth inhibition; at 50.0 µM; stronger effect = higher value
Summary of the method: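 Compound-treated yeast growth, normalised to vehicle controls. Strain bears defined DNA repair mutations.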

Measured: growth inhibition

O=C1NC(=S)NC(=O)C1=Cc1ccccc1OCc1ccccc1
inactive: [1] -19.4% | [2] -16.1% | [3] -0.55% | [4] -50.6% | [5] 1.6% | [6] -16.6%

OC1CC2CCCCC2CC1c1ccccc1 (centres undefined)
inactive: [1] 14.1% | [2] 3.1% | [3] -15.3% | [4] -0.05% | [5] 27.4% | [6] 33.5%

O=C1c2ccccc2C(=O)N1CC(O)COc1cccc2ccccc12 (centres undefined)
inactive: [1] -23.1% | [2] -79.5% | [3] -24.4% | [4] -13.9% | [5] 8.3% | [6] -14.8%

S=C(Sc1nc2ccccc2s1)Sc1nc2ccccc2s1
active: [1] 72% | [2] 91.1% | [3] 95% | [4] 85.5% | [5] 97.5% | [6] 90.7%

C=CCCCCCCCCC(=O)NCC1CC1
inactive: [1] -10.8% | [2] -7.1% | [3] 2.5% | [4] -44.8% | [5] -27.9% | [6] -4.75%

CCc1cccc(CC)c1NC(=S)NC(=O)c1ccc(Br)cc1
inactive: [1] -5.3% | [2] -1.25% | [3] -7.9% | [4] 8.3% | [5] -9.5% | [6] -9.75%

COc1cc(/C=N/NC(=O)N/N=C/c2cc(OC)c(OC)c(OC)c2)cc(OC)c1OC
inactive: [1] -37.9% | [2] -4.8% | [3] -11.1% | [4] 10.9% | [5] 0.95% | [6] 6.4%

COc1cc(C2c3cc4c(cc3OC(N3CCCCC3)C2C)OCO4)cc(OC)c1O (centres undefined)
inactive: [1] 1.45% | [2] -14.3% | [3] -14.3% | [4] 6.95% | [5] -18.5% | [6] -9.25%

c1ccc(CN2CCC(=NN3CCCCC3)CC2)cc1
inactive: [1] 19.9% | [2] -9.5% | [3] 23.2% | [4] 15.2% | [5] 17.9% | [6] -8.55%

NC(=O)C1CCCCC1C(=O)O (centres undefined)
inactive: [1] 1.5% | [2] 5% | [3] 6.65% | [4] -10.7% | [5] 4.6% | [6] 14.8%

CC(CN(C)C)Oc1ccc2c(c1)C(=O)C(C)C2 (centres undefined)
inactive: [1] -25.6% | [2] -5.25% | [3] 4.85% | [4] -28.9% | [5] 22.1% | [6] -22.6%

N#C/C(=C(\O)C(=O)O)c1ccc(-c2cccc3ccccc23)cc1
inactive: [1] 29.6% | [2] 0.6% | [3] -17.9% | [4] 1.9% | [5] 16.7% | [6] 26.9%

Oc1ccc(-c2nc(-c3ccccc3)c(-c3ccccc3)[nH]2)cc1
inactive: [1] -23.1% | [2] -14.9% | [3] -1.1% | [4] -46.3% | [5] -8.3% | [6] 4.05%

C[n+]1ccccc1C#N
inactive: [1] -17.2% | [2] -32.1% | [3] 0.55% | [4] 11.9% | [5] -43.4% | [6] -4.2%

COC(=O)c1ccc(OC(=O)Nc2ccc(SC)cc2)cc1
inactive: [1] 3.2% | [2] 40.5% | [3] 25.4% | [4] -3.4% | [5] 34.2% | [6] 11.7%

Cn1cc(C2(C)CC(C)(C)c3c2n(C)c2ccccc32)c2ccccc21 (centres undefined)
inactive: [1] 0.3% | [2] -16.1% | [3] -12.2% | [4] 7.15% | [5] -17.9% | [6] 2.95%

O=[N+]([O-])c1ccc2nc(/C=C(\O)c3ccccc3)c(/C=C(\O)c3ccc(Cl)cc3)nc2c1
inactive: [1] -10.1% | [2] -28.2% | [3] -52.5% | [4] -66.3% | [5] -62.1% | [6] -31.2%

CC(C)OC(=O)C1CCC(=O)N1 (centres undefined)
inactive: [1] 12.1% | [2] -6.25% | [3] -7.4% | [4] -84.1% | [5] 19% | [6] -20.4%

CC12CCCCC1C1=C(CCCC1)CC2 (centres undefined)
inactive: [1] -4.1% | [2] -4.95% | [3] -5.35% | [4] 9.4% | [5] 6.7% | [6] -17.6%

COc1ccc(-c2cc(C(=O)N/N=C/c3ccc([N+](=O)[O-])cc3)c3ccc(C)cc3n2)cc1OC
inactive: [1] 43.6% | [2] 13.7% | [3] 39.1% | [4] 14.6% | [5] -1.05% | [6] 46.9%

CCCCc1nc2c([nH]1)c(=O)n(C)c(=O)n2C
inactive: [1] 8.1% | [2] -10.9% | [3] 5.2% | [4] 4.85% | [5] -36.5% | [6] 4.25%

CC12NN=NC1C(=O)NC2=O (centres undefined)
inactive: [1] 0.85% | [2] -0.75% | [3] 20.6% | [4] 12% | [5] -3.1% | [6] -5.05%

CC(C)N=C(c1ccccc1)N(O)c1ccccc1
inactive: [1] -0.4% | [2] 3.15% | [3] -0.75% | [4] -10.3% | [5] 4.2% | [6] 5.05%

CC(O)CC(C)O (centres undefined)
inactive: [1] 1.9% | [2] -4.6% | [3] 2.95% | [4] -3.45% | [5] 6.15% | [6] 2.3%

O=[N+]([O-])c1ccc(-n2cccc2)cc1
inactive: [1] -0.55% | [2] 20% | [3] -0.55% | [4] 44.4% | [5] -0.75% | [6] -7.2%

CCN(CC)CCCC(C)Nc1cc(C)c2nc(C)cc(C)c2c1C (centres undefined)
inactive: [1] -22.1% | [2] 9.45% | [3] 17% | [4] -13% | [5] 3.4% | [6] -18.6%

CCN(CC)CCCOC(c1ccccc1)c1ccc(Cl)cc1 (centres undefined)
inactive: [1] 17.8% | [2] 16.9% | [3] 46.5% | [4] 41.9% | [5] 1.1% | [6] 26.1%

CCOc1cn(C2OC(CO)C(O)C2O)c(=O)[nH]c1=O (centres undefined)
inactive: [1] -33.9% | [2] -28.4% | [3] -16.2% | [4] 3.55% | [5] -25.2% | [6] 3.5%

CN(C)C/C=C(/c1ccc(Br)cc1)c1cccnc1
inactive: [1] -5.75% | [2] -16% | [3] -3.7% | [4] -20.4% | [5] -12.6% | [6] 1.65%

S=C1N=C2c3ccccc3C2C(=S)S1 (centres undefined)
inactive: [1] -4.8% | [2] -12.8% | [3] 0% | [4] -24.9% | [5] 4.75% | [6] -7.25%

CCOC(=O)C1Oc2ccccc2O1
inactive: [1] 11.8% | [2] -14.6% | [3] -7% | [4] -41.1% | [5] -13.1% | [6] -10.8%

COc1ccc(Cl)cc1NC(=O)CC(C)=O
inactive: [1] -9.9% | [2] -12.2% | [3] 3.45% | [4] 6.45% | [5] -3.2% | [6] -5.95%

CC[n+]1ccc2cc(OC)c(OC)cc2c1Cc1ccc(OC)c(OC)c1
inactive: [1] -18% | [2] -5.55% | [3] -5.85% | [4] -34% | [5] -1.2% | [6] -16.1%

Cc1cc(NC(=O)C(=O)CC(=O)c2cccnc2)no1
inactive: [1] -59% | [2] -1.8% | [3] -8.2% | [4] -52.1% | [5] -6.2% | [6] -4.15%

CCOC(=O)C(=Cn1ccc(=O)[nH]c1=S)C(=O)OCC
inactive: [1] -4.6% | [2] -31.1% | [3] -23.9% | [4] 9.35% | [5] -11.6% | [6] -10.3%

COC(C(N)=O)c1ccccc1 (centres undefined)
inactive: [1] -9.8% | [2] -11.3% | [3] -16.4% | [4] -8% | [5] 8.7% | [6] -3.45%

O=c1[nH]nc(SCc2ccccc2)c(=O)n1C(c1ccccc1)c1ccccc1
inactive: [1] 26.4% | [2] 12.4% | [3] 18.6% | [4] 28.2% | [5] 8.05% | [6] 5.3%

CC(=O)C=NCC(=O)O
inactive: [1] -2.45% | [2] -3.4% | [3] -32.2% | [4] -24.8% | [5] -26.6% | [6] -8.8%

CS[C@]12C(=O)C[C@@]3(C)[C@@H](CC[C@]3(O)C(=O)CO)[C@@H]1CCC1=CC(=O)CC[C@@]12C
inactive: [1] -2.2% | [2] -24% | [3] -15.9% | [4] 28.7% | [5] -54.8% | [6] -20.4%
